In publication PMC12548414:
In all, about 1,600 compounds went through this assay and about 20 (1%) showed an effect of 50% or more. The entries come from a sample that favours strong results as a whole.

Tested on: T1, E. coli pLC1021 (luc-trpAt trans-translation reporter)
T1 construct: pLC1021 luc-trpAt reporter strain
Parameters: species or system Escherichia coli pLC1021; luc-trpAt non-stop luciferase reporter; luminescence rises when trans-translation is inhibited; normalized to KKL-35 and DMSO
Conditions: reporter signal, KKL-35 = 100%; rise means trans-translation inhibition; 2 h, 20 µM
Method: The luciferase screen was performed as previously described ([16]). […] 48 µL of cells was transferred to white 96-well plates, and 2 µL DMSO or 20 µM compound, or 20 µM KKL-35 was added. Plates were sealed with adhesive film, vortexed gently to mix, and incubated at room temperature for 2 h. 50 µL Bright-Glo reagent (Promega, Madison, WI) was added to each well, and the plates were sealed with adhesive film, vortexed vigorously, and incubated for an additional 10 min at room temperature. Luminescence was measured at 560 nm using a SpectraMax i3 microplate reader and readings for each plate were normalized to the average of three KKL-35-treated wells (positive control) and three DMSO-treated wells (negative control) within the plate to correct for plate-to-plate and day-to-day variations. Results from at least two biological repeats were averaged, and GraphPad Prism was used to plot the data. We screened a library of 1,601 anti-tubercular small molecules for their ability to inhibit trans-translation using a luciferase reporter in Escherichia coli. In this luc-trpAt reporter, the firefly luciferase gene has a trpA transcriptional terminator before the stop codon, such that luciferase is translated from a non-stop mRNA ([16]). When trans-translation is active, the luciferase will be tagged and degraded, but when trans-translation is inhibited, active luciferase will accumulate, resulting in a luminescent signal when luciferin is added. Luciferase activity was measured after growth in the presence of compounds from the library at 20 µM, using the known trans-translation inhibitor KKL-35 as a positive control (Fig. 1A) ([16], [17]). Compounds with activity one standard deviation above the median were scored as positive (Fig. S1 and Table S1).

Row | Structure (SMILES) | % activation
1 | NC1CCc2nc(-c3ccncc3)nc(Nc3ccc(Cl)cc3)c2C1 (stereo not shown) [KKL-0326] | 797%
2 | CCCOC(=O)c1ccc(NC(=S)NC(=O)c2ccc(Cl)cc2)cc1 [KKL-0761] | 3%
3 | O=C(Oc1cccc2cccnc12)C(Cc1ccccc1)N1C(=O)C2C3CCC(C3)C2C1=O (stereo not shown) [KKL-1364] | 9%
4 | O=C(Nc1nccs1)c1ccc(CSc2ccccc2)o1 [KKL-0586] | 0%
5 | CN(CCn1ccnc1)Cc1cn(Cc2ccccc2)nc1-c1cc2ccccc2o1 [KKL-0649] | 0%
6 | Cc1ccccc1/C=C/c1ccc2cccc(O)c2n1 [KKL-0432] | 11%
7 | O=C(Nc1ccc2c(c1)OCCO2)c1cccc2nc3ccccc3nc12 [KKL-0843] | 0%
8 | Cc1cc(Nc2ccccc2)n(-c2nc3ccccc3[nH]2)n1 [KKL-0835] | 21%
9 | N#Cc1cc(Oc2ccc(OCc3ccccc3)cc2)c([N+](=O)[O-])cc1C#N [KKL-0738] | 5%
10 | Cc1c(C(=O)Oc2cccc3cccnc23)cccc1[N+](=O)[O-] [KKL-0952] | 8%
11 | Cc1ccc(CN(CCCn2ccnc2)Cc2cccc(Cl)c2Cl)o1 [KKL-1195] | 17%
12 | Oc1cccc2ccc(/C=C/c3cccc(F)c3)nc12 [KKL-1464] | 18%
13 | Oc1ccc(Br)c2cccnc12 [KKL-0093] | 371%
14 | CCc1ccc(C2CC(C(F)(F)F)n3ncc(C(=O)NCc4cccs4)c3N2)cc1 (stereo not shown) [KKL-1779] | 0%
15 | Cc1ccc2nc(C(F)(F)F)c(C(=O)NCc3cc(Cl)cc(Cl)c3)n2c1 [KKL-1785] | 16%
16 | NC1CCc2nc(-c3ccncc3)nc(Nc3ccc(C(F)(F)F)cc3)c2C1 (stereo not shown) [KKL-0539] | 620%
17 | O=C(COc1cccc(F)c1)Nc1nc(-c2ccccn2)cs1 [KKL-1787] | 5%
18 | Cn1cc(CCNC(=O)Nc2ccc(N3CCCCC3)nc2)cn1 [KKL-1828] | 0%
19 | CNc1nc(SCC(=O)N(C)Cc2ccc(Cl)s2)nc2ccccc12 [KKL-1768] | 0%
20 | CCC(C)c1ccc(O)c(NC(=S)NC(=O)c2ccc(-c3ccc(Cl)cc3)o2)c1 (stereo not shown) [KKL-0745] | 0%
21 | CCCC(=O)NC(=S)Nc1ccc(N2CCN(C(=O)c3cccs3)CC2)c(Cl)c1 [KKL-0912] | 0%
22 | O=C(NCc1cnn(-c2cccc(F)c2)c1)c1cc(COc2cccc3cccnc23)on1 [KKL-0634] | 2%

Row | Structure (SMILES) | % activation
23 | Cc1sc2nc(C(C)C)n(C3CCN(C(=O)c4ccncc4)CC3)c(=O)c2c1C [KKL-0464] | 14%
24 | CCOc1ccc2nc(NC(=O)c3ccccn3)sc2c1 [KKL-0810] | 0%
25 | O=C(Nc1cccc(Cl)c1)Nc1ccccc1OC(F)(F)C(F)F [KKL-0431] | 21%
26 | CSc1ccc(-c2nnc(NC(=O)c3ccc(Cl)s3)o2)cc1 [KKL-1706] | 50%
27 | O=C(Oc1c(Cl)cc(Cl)c2cccnc12)c1ccccc1[N+](=O)[O-] [KKL-1418] | 90%
28 | Cc1ccc(-n2cc(CN(C)Cc3cc(C)[nH]n3)c(-c3ccc(F)cc3)n2)cc1 [KKL-0319] | 0%
29 | Clc1cc(Br)ccc1OCCCCn1ccnc1 [KKL-1286] | 0%
30 | COc1ccccc1C1(O)CCN(Cc2cnn(-c3ccc(C)cc3)c2)CC1 [KKL-0553] | 7%
31 | CC(=O)NC(=S)NNC(=O)c1ccc(-c2ccccc2)cc1 [KKL-0063] | 99%
32 | Cc1oc(-c2ccc3ccccc3c2)nc1CN1CCN(c2cnccn2)CC1 [KKL-0659] | 0%
33 | CN1CCN(c2ccc(NC(=S)NC(=O)c3ccc(-c4cccc(Cl)c4)o3)cc2)CC1 [KKL-0357] | 18%
34 | O=C(O)c1ccc(NC(=S)NC(=O)c2ccc(-c3ccccc3)cc2)cc1 [KKL-1292] | 0%
35 | CCn1cc(C(=O)O)c(=O)c2cc(F)c(N3CCN(C(S)=Nc4cc(C(F)(F)F)ccc4Cl)CC3)cc21 [KKL-1476] | 5%
36 | CCOc1ccc(NC(=O)CSc2nc3ccc([N+](=O)[O-])cc3s2)cc1 [KKL-1417] | 0%
37 | Cc1ccc(C(=O)Oc2ccc(Cl)c3cccnc23)cc1[N+](=O)[O-] [KKL-1383] | 0%
38 | CCc1cc(C(=O)OC)c(N=C(S)NCc2ccc(Cl)c(Cl)c2)s1 [KKL-1547] | 0%
39 | Cc1ccc(-c2csc(-c3ccncc3)n2)cc1C [KKL-0956] | 0%
40 | O=C(Oc1c(Cl)cc(Cl)c2cccnc12)c1ccc([N+](=O)[O-])cc1 [KKL-0754] | 96%
41 | O=C(Oc1c(Cl)cc(Cl)c2cccnc12)c1ccco1 [KKL-1639] | 0%
42 | Clc1nnc(N2CCCC2)c2ccccc12 [KKL-1738] | 0%
43 | Brc1cncc(-c2cc(NCCCn3ccnc3)nc(-c3ccccc3)n2)c1 [KKL-1784] | 0%
44 | CSc1nc2nc3c(c(O)n2n1)CCCC3 [KKL-1033] | 0%

Row | Structure (SMILES) | % activation
45 | CCOC(=O)Cc1csc(NC(=O)c2c(O)c3ccccc3n(CCC(C)C)c2=O)n1 [KKL-1615] | 75%
46 | COc1ccc(N=c2cc(-c3ccc(O)cc3)oc3ccccc23)cc1 [KKL-0846] | 0%
47 | Cc1nn(-c2ccccc2)c2c1C(c1ccc(O)c(O)c1)N1C(=N2)C(Nc2ccccc2)=Nc2ccccc21 (stereo not shown) [KKL-0996] | 0%
48 | FC(F)(F)c1cccc(-n2cc(-c3ccccc3)c3c(NCc4cccnc4)ncnc32)c1 [KKL-1573] | 0%
49 | CCOC(=O)/C(C#N)=C/c1ccc(-c2ccc(F)cc2)o1 [KKL-0788] | 0%
50 | CC(=O)NC(=S)NNC(=O)c1ccc(C(C)(C)C)cc1 [KKL-0588] | 143%
51 | COCc1nnc(NC(=O)c2nnn(-c3ccccc3F)c2C)s1 [KKL-0547] | 0%
52 | O=C(Nc1ccc(Cl)cc1)c1cc2c(cc1O)[nH]c1ccccc12 [KKL-0896] | 102%
53 | CCn1ccnc1CN(C)Cc1cn(-c2ccc(C)cc2)nc1-c1ccc(F)cc1 [KKL-0657] | 0%
54 | CCCCc1cccc(C(=O)Nc2nnc(S(=O)(=O)CCCC)s2)n1 [KKL-1853] | 6%
55 | c1ccc(CCNc2ccnc3cc4ccccc4cc23)cc1 [KKL-1051] | 0%
56 | CC(C)c1noc(N2CCC(C(C)Oc3cnc(-c4ccc(S(C)(=O)=O)c(F)c4)cn3)CC2)n1 (stereo not shown) [KKL-1810] | 0%
57 | COc1cc2cc(-c3nc4ccccc4[nH]3)c(N)nc2cc1OC [KKL-0395] | 22%
58 | Oc1c(CN2CCc3ccccc3C2)cc(Cl)c2cccnc12 [KKL-0391] | 42%
59 | CCOC(=O)c1ccc(NC(=O)c2ccc(C)s2)cc1 [KKL-0584] | 0%
60 | CC(C)(C)c1cc(Cl)ccc1OCCCCn1ccnc1 [KKL-1305] | 5%
61 | Cc1ccc(-n2cc(CNC(C)c3csc(C)n3)c(-c3cccc(C)c3)n2)cc1 (stereo not shown) [KKL-0500] | 0%
62 | Cc1nc(C2CCNCC2)ncc1-c1nc(N2CCCCCC2)ncc1-c1ccc(F)cc1 [KKL-0335] | 0%
63 | Cc1ccc(-n2cc(CNCCCn3ccnc3)c(-c3cccc(C)c3)n2)cc1 [KKL-0662] | 0%
64 | CN(CC1Cc2ccccc2CN1C)C(=O)c1cc(COc2cncc(Cl)c2)on1 (stereo not shown) [KKL-1186] | 0%
65 | Cc1ccccc1CN1CC[C@@H]2[C@H](C1)[C@@H](c1ccc(F)cc1)CN2C(=O)C(C)C [KKL-1218] | 2%
66 | CC(C)(C)c1cc(NCCCn2ccnc2)n2ncc(-c3ccc(Cl)cc3)c2n1 [KKL-1011] | 9%

Row | Structure (SMILES) | % activation
67 | CC(C)(C)c1ccc(C(=O)Nc2ccc(NC(=S)NC(=O)c3cccs3)cc2)cc1 [KKL-0310] | 0%
68 | Cc1[nH]c2ccccc2c1/C=C1\SC(=N)N(c2nccs2)C1=O [KKL-1143] | 6%
69 | CCOC(=O)CSc1nc(C#N)c(SCC(=O)OCC)s1 [KKL-0955] | 12%
70 | Cc1ccc(Nc2c(-c3ccccn3)nc3ccc(C)cn23)cc1 [KKL-1199] | 4%
71 | CSCCC(=O)N1CCCC(C(=O)Nc2cccc(-c3cccc(C)c3)c2)C1 (stereo not shown) [KKL-0499] | 0%
72 | O=C(Nc1ccn(Cc2ccc(Cl)cc2)n1)c1ccc2c(c1)OCO2 [KKL-0566] | 0%
73 | COc1cccc(O)c1CN1CCC(C(=O)Nc2ccc(-c3cccc(C)c3)cc2)CC1 [KKL-0508] | 0%
74 | Cc1ccc2cc3c(nc2c1C)OC(=O)N(C1CCCC1)C3 [KKL-0690] | 1%
75 | NC1CCc2nc(-c3ccncc3)nc(Nc3cccc(C(F)(F)F)c3)c2C1 (stereo not shown) [KKL-0541] | 802%
76 | Nc1cccnc1Nc1ccc(Cl)cc1 [KKL-1858] | 0%
77 | NC1CCc2nc(-c3cccnc3)nc(Nc3ccc(Cl)cc3)c2C1 (stereo not shown) [KKL-0540] | 119%
78 | Cc1ccc(-c2cc(C(=O)N3CCCC(N4CCN(c5ccccc5C)CC4)C3)[nH]n2)s1 (stereo not shown) [KKL-0485] | 0%
79 | COC(=O)c1cccc(NC(=S)NC[C@H]2C[C@@H]3CCN2C[C@@H]3c2cc(-c3ccc4ccccc4c3)nn2C)c1 [KKL-1596] | 71%
80 | Cc1cc(CN2CCC(O)(c3ccccc3)C2)ccc1N1CCCC1 (stereo not shown) [KKL-0330] | 0%
81 | O=C(CC12CC3CC(CC(C3)C1)C2)Nc1cccc(C(F)(F)F)c1 [KKL-1282] | 0%
82 | CCCCc1ccc(C(=O)Nc2nccc3ccccc23)nc1 [KKL-1763] | 50%
83 | O=C(CCCSc1ccccc1)Nc1nc(-c2ccccn2)cs1 [KKL-0800] | 1%
84 | CCC(Sc1nc2ccccc2o1)C(=O)Nc1nnc(C)s1 (stereo not shown) [KKL-1356] | 2%
85 | Nc1cccnc1Nc1ccc(C(F)(F)F)cc1 [KKL-1711] | 4%
